Reference: PubChem BioAssay AID1619 (SRMLSC, 2009)
In all, about 220,000 compounds went through this assay and about 830 (0.38%) were called active.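 Rule for the calls: active = compound inhibiting the enzyme by more than half at any dose during confirmatory dose-response retesting; inconclusive = strong single-dose inhibitors picked by rank but not retested; inactive = the rest.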 Not all results are given here. Results with a measured potency or affinity are listed apart.

molecular target: Leucine aminopeptidase (Plasmodium falciparum (isolate 3D7)) (UniProt Q8IL11); experiment: P. falciparum M17LAP inhibitors, primary screen, biochemical, fluorogenic H-Leu-NHMec substrate, 1536-well (AID 1619); conditions: recombinant M17LAP, H-Leu-NHMec fluorogenic kinetic assay; at 30 µM; active compounds read high;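 note: plate controls were full reaction with DMSO carrier for no effect and no enzyme background for full effect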
Sequence (Q8IL11 whole entry, looked up): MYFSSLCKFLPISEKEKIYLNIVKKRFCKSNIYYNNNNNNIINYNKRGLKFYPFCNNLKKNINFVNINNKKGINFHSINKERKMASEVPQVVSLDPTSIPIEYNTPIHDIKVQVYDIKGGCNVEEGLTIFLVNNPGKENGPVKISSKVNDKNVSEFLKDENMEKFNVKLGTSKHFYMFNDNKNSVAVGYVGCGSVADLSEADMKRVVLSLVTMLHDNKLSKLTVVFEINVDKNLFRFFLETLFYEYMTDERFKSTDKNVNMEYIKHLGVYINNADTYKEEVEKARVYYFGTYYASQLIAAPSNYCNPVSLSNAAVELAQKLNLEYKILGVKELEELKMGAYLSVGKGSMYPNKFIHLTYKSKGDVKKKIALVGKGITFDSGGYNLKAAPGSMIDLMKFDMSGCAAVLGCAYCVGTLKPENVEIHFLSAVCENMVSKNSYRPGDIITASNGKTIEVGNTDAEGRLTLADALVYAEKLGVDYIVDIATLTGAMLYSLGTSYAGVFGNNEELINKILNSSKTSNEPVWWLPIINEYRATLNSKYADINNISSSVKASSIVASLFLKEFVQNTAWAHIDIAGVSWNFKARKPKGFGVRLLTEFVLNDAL

inhibition, inactive:
O=C(CCSc1ccccc1)NCCSCc1ccco1 22.2%
CCOC(=O)c1oc2c(C)c(O)ccc2c(=O)c1-c1nncn1-c1ccccc1 17.4%
Cc1oc2c(C)c(O)ccc2c(=O)c1-c1nncn1-c1ccccc1 5.69%
CSc1cccc(NC(=O)C2CCN(S(=O)(=O)c3ccc(F)cc3)CC2)c1 -0.52%
COc1cccc(C(=O)NCC2CCN(c3ccc(S(=O)(=O)N4CCOCC4)cc3)CC2)c1 4%
CN(C)S(=O)(=O)c1ccc(C(=O)NC(=O)CSc2ccccc2)cc1 6.97%
CC1=NNC(=O)C1CC(=O)N/N=C/c1cccs1 (stereo unspecified) 5.62%
CC1=NNC(=O)C1CC(=O)N/N=C/c1ccc(C)o1 (stereo unspecified) 5.16%
C/C(=N\NC(=O)C1=NNC(=O)C1C)c1cccs1 (stereo unspecified) 24.2%
CC1=NNC(=O)C1CC(=O)N/N=C/c1ccncc1 (stereo unspecified) -2.88%
Cc1ccc(/C=C/C(=O)NCCCc2ccccc2)cc1 -0.31%
CCc1ccccc1NC(=O)CC1S/C(=N\c2nccs2)N(CC)C1=O (stereo unspecified) 0.04%
COc1ccc2cc(C)c(SCC(=O)Nc3cc(C)on3)nc2c1 -7.8%
COc1cc(NC(=O)CSc2nnc3c(C)cc4c(C)ccc(C)c4n23)c(C(=O)O)cc1OC 3.38%
CCc1cc2cc3c(cc2nc1SCC(=O)Nc1nccs1)OCO3 -1.06%
Cc1ccc2cc(C)c(SCC(=O)Nc3ccc(S(=O)(=O)N4CCCC4)cc3)nc2c1 -14.9%
CCc1cc2cc3c(cc2nc1SCC(=O)Nc1cc(C)on1)OCO3 7.57%
CCc1cc2ccc(C)cc2nc1SCC(=O)Nc1c[nH]c(=O)[nH]c1=O 21.2%
CCc1ccc2c(c1)cc(C)c1nnc(SCC(=O)Nc3cc(OC)c(OC)cc3C(=O)O)n12 7.71%
CCc1cc2ccc(C)cc2nc1SCC(=O)Nc1cc(C)on1 -2.5%
Cc1ccccc1OCCCCn1c(CO)nc2ccccc21 5.4%
CN(Cc1ccccc1)C(=O)Cn1c(=O)oc2cc(S(=O)(=O)NCc3ccccc3)ccc21 -8.79%
Nc1cc(=O)[nH]c(SCC(=O)Nc2ccc(S(=O)(=O)N3CCCCC3)cc2)n1 10.7%
CCOc1ccc(N2C(=O)CC(NCCc3ccncc3)C2=O)cc1 (stereo unspecified) 3.75%
CN1CC(=O)N(CCOc2ccccc2)C1=O 5.27%
CN1CCN(c2ccccc2NC(=O)c2cccc([N+](=O)[O-])c2)CC1 -3.18%
